Test results as given in the supplement of paper PMC11732987, “Enantioselective OTUD7B fragment discovery through chemoproteomics screening and high-throughput optimisation” (Communications Chemistry, 2025).

Tests used:
Experiment in all cases: log2 ratio of Biotin-Ahx-Ub-VS probe labelling (fragment/DMSO); higher = less target engagement (more negative = stronger competition), active = hit call of the paper (q ≤ 0.05, log2 ratio ≤ -1)
Details in all cases: compound concentration: 200 uM; treatment time: 3 h
[1] = molecular target: USP34 (UniProt Q70CQ2)
Sequence of USP34 (Q70CQ2 whole entry, the tested form may be a part): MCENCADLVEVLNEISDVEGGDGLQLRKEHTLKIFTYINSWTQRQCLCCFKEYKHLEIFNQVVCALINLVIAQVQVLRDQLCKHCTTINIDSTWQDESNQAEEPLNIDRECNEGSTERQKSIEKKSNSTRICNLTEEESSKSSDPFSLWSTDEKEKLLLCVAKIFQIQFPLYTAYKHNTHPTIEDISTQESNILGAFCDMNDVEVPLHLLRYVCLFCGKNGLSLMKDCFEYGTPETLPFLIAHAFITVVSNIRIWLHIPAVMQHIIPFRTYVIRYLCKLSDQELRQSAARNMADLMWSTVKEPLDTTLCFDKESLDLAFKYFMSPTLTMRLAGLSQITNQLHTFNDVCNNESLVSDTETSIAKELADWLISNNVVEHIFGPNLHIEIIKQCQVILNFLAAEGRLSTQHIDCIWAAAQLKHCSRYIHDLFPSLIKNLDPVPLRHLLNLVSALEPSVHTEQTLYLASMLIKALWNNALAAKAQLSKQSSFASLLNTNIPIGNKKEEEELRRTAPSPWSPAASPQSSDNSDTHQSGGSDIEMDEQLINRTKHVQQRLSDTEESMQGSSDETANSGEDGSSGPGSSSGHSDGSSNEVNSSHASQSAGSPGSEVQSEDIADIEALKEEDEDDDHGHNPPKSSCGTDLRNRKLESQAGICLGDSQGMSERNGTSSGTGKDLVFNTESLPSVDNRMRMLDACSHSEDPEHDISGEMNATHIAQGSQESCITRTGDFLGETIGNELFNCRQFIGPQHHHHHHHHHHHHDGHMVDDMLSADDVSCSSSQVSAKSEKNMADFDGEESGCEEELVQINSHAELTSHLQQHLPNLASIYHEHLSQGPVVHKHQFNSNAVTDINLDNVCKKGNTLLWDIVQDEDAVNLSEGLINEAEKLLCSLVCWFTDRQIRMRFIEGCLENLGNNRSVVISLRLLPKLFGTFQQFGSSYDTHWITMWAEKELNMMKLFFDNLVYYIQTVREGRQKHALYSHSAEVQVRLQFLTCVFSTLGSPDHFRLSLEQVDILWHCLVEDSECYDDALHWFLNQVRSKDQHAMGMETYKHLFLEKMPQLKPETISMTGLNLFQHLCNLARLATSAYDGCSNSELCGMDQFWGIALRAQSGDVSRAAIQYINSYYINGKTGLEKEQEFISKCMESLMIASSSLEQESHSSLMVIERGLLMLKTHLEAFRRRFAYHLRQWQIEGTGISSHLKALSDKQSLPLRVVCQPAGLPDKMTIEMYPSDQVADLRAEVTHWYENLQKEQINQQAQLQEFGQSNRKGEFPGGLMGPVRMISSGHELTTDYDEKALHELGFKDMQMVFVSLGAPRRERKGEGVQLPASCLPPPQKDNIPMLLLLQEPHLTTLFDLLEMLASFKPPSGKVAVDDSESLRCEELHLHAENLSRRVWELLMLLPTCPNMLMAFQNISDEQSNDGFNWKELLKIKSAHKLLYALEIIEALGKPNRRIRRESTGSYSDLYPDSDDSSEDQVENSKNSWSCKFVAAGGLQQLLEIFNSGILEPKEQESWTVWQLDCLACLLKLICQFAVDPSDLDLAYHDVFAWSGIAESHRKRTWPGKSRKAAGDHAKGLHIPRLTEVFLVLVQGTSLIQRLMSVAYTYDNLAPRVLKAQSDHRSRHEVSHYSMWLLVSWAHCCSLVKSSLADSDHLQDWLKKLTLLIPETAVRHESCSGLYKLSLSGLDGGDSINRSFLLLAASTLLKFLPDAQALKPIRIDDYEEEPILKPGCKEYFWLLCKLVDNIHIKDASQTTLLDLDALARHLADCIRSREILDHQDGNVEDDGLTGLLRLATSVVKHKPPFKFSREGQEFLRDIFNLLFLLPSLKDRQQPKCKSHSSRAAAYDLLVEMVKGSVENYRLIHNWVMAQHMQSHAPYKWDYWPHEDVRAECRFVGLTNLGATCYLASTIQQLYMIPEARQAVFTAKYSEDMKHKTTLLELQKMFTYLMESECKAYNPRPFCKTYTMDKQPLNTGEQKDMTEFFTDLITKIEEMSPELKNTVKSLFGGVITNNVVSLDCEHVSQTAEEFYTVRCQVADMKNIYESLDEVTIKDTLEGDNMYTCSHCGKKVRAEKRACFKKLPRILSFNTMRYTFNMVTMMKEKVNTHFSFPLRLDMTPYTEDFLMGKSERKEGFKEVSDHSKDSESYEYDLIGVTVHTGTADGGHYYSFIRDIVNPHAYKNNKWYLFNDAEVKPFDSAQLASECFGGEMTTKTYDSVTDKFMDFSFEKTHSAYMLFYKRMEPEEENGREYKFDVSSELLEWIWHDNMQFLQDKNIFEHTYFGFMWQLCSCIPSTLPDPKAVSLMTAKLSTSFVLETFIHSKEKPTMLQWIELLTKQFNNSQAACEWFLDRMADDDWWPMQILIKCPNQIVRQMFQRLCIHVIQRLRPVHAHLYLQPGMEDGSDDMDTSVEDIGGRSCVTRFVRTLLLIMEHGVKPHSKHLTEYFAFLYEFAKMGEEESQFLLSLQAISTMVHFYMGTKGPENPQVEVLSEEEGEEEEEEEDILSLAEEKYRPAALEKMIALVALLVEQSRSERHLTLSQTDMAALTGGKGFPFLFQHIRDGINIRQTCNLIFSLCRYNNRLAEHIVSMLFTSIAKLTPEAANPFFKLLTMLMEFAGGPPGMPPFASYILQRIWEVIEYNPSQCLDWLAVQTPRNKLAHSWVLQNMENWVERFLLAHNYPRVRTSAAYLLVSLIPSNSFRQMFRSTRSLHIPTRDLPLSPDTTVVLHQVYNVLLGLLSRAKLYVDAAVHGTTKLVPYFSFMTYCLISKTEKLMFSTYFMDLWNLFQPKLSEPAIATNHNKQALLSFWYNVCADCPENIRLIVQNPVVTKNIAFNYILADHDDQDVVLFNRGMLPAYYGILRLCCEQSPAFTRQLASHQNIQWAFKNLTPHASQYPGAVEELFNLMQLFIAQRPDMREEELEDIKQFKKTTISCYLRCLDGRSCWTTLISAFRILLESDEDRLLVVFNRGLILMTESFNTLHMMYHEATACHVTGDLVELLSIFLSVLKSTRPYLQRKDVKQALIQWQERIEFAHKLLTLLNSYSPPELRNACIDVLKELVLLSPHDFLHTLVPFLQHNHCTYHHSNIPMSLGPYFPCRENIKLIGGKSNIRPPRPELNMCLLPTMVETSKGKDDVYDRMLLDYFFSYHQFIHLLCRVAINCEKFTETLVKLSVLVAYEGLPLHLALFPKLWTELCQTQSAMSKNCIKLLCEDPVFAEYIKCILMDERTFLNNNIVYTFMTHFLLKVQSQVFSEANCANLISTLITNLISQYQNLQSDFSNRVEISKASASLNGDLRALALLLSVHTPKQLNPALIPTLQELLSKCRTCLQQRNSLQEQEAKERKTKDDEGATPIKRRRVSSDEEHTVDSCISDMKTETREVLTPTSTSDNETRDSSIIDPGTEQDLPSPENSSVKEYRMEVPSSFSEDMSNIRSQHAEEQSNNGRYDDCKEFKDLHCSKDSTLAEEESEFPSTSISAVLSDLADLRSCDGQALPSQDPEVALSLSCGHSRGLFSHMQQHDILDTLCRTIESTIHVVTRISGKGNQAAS
Procedure, shortened: (§1)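 The table lists average log2 ratios of fragment over vehicle, from an unpaired t-test on global-median-normalised Spectronaut label-free quantities. Proteins with ≥2 unique peptides were used. Samples were HEK293T lysate (495 µg) treated in triplicate with fragment at 200 µM or vehicle for 3 h, then with Biotin-Ahx-Ub-VS (0.5 µM final) for 1 h, with labelled DUBs NeutrAvidin-enriched and run by diaPASEF LC-MS/MS.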

[2] = molecular target: T1, USP36 (UniProt Q9P275)
T1 sequence (whole entry): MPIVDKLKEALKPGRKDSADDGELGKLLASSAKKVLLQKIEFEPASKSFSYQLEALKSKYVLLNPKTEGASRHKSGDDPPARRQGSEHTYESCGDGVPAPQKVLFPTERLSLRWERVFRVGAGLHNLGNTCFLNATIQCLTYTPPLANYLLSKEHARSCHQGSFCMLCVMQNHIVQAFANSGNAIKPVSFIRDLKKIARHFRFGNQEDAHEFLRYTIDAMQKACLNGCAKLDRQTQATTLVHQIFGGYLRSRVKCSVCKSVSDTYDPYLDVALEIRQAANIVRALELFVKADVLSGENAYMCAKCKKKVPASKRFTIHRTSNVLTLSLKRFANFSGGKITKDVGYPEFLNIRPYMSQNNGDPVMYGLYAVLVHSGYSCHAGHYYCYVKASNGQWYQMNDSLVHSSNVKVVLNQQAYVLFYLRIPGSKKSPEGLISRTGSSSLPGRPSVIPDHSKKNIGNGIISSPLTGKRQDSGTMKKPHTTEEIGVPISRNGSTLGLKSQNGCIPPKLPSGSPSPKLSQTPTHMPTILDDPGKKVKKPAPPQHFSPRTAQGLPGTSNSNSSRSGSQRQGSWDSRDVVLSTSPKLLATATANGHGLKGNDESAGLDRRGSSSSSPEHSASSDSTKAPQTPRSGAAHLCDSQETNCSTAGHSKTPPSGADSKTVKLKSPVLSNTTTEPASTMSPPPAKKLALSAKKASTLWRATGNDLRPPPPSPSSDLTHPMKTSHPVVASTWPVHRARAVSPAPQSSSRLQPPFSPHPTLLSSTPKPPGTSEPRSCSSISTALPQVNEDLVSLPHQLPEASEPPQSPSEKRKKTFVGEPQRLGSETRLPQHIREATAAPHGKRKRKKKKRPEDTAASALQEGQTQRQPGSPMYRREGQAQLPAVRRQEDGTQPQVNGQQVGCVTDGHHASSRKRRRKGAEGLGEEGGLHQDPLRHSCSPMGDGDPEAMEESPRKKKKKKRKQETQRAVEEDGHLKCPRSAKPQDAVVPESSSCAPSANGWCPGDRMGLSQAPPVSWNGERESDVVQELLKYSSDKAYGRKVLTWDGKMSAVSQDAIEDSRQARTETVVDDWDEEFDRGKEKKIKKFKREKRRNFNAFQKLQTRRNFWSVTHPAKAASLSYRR
Procedure, shortened: as §1

[3] = molecular target: T2, USP38 (UniProt Q8NB14)
T2 sequence (whole entry): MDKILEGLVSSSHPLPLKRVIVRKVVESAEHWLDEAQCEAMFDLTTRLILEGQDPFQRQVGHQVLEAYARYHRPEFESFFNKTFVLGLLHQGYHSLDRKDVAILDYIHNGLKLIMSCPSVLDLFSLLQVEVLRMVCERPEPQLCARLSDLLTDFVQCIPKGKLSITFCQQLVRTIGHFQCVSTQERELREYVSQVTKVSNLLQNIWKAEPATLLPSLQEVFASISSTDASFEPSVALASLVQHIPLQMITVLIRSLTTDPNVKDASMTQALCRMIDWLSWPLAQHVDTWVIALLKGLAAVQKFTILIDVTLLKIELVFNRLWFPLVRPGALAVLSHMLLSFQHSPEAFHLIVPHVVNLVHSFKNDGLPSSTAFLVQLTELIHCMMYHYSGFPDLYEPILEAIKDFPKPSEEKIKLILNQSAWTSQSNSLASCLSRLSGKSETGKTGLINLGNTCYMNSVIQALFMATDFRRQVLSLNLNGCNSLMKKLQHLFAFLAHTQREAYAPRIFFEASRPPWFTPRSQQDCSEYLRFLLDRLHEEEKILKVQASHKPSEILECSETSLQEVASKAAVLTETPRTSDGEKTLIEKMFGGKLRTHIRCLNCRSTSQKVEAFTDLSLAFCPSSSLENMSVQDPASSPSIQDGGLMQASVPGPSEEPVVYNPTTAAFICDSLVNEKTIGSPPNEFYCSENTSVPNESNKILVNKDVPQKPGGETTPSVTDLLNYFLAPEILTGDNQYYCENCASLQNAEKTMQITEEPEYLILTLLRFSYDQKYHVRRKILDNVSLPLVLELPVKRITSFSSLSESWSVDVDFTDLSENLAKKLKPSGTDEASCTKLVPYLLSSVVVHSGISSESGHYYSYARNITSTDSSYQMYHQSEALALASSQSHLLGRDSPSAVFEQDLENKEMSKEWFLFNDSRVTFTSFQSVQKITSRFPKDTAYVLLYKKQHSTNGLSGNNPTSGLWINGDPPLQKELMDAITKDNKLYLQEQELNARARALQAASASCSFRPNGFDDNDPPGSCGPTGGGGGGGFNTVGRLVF
Procedure, shortened: as §1

[4] = molecular target: T3, USP39 (UniProt Q53GS9)
T3 sequence (whole entry): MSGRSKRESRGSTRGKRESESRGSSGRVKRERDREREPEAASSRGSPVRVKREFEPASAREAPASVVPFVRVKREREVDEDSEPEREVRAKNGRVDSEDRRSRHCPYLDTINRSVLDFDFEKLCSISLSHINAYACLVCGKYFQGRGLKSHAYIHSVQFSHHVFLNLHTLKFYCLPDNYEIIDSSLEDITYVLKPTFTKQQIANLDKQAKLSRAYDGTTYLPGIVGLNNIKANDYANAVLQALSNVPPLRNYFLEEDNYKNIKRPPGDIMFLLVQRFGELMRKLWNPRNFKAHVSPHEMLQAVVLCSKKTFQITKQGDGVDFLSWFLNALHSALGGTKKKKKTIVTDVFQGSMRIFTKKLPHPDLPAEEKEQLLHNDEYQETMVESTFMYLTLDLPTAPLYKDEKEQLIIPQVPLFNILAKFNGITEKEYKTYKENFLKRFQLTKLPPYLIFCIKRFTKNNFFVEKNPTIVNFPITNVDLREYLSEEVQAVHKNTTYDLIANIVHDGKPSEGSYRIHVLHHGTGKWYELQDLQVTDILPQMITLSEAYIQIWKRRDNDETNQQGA
Procedure, shortened: as §1

[5] = molecular target: T4, USP4 (UniProt Q13107)
T4 sequence (whole entry): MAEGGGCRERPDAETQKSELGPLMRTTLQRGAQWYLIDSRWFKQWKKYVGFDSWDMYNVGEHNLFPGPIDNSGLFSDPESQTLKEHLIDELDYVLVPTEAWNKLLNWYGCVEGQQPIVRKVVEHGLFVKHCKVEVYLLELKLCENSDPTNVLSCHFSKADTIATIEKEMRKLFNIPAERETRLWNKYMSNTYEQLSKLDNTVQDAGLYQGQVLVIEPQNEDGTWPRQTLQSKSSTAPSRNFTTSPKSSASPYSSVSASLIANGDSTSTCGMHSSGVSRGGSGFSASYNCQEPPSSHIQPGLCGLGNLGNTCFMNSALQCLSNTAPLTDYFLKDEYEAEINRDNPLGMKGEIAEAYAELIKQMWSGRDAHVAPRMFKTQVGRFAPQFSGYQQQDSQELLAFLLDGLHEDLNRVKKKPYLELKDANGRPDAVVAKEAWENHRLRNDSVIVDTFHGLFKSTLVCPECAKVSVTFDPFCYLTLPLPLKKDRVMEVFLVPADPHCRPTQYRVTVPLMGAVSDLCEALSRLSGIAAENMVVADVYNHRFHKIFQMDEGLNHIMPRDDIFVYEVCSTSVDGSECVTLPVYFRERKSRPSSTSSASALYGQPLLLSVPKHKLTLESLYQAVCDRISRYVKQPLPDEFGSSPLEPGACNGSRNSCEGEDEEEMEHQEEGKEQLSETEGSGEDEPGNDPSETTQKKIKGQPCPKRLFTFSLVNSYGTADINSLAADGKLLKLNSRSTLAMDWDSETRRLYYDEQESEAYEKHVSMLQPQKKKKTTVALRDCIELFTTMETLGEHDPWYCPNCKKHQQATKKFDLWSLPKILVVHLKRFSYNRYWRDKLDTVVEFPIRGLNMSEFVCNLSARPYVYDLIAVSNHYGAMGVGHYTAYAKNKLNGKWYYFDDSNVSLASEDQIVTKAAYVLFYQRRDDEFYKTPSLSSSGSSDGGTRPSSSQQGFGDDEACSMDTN
Procedure, shortened: as §1

Measured: log2 ratio of Biotin-Ahx-Ub-VS probe labelling

CC(NC(=O)CCl)c1cc2n(n1)CCCC2.Cl (stereo not given)
inactive: [1] -0.00259 | [2] 0.028 | [3] -0.215 | [4] -0.149 | [5] -0.121
